According to PMC7862700, “An all-to-all approach to the identification of sequence-specific readers for epigenetic DNA modifications on cytosine”:

Assays:
Experiment in all cases: DAPPL (digital affinity profiling via proximity ligation, sequencing); 10 mM Tris-HCl pH 7.5, 50 mM NaCl, 1 mM DTT, 4% glycerol, room temperature, 30 min; GST-TFs on glutathione beads, 16-mer random dsDNA library, 0.1% formaldehyde crosslink after washing; high values mean tight binding
Conditions in all cases: protein: recombinant; tags: N-terminal GST; dsDNA, one strand shown
FLI1 = molecular target: T1, FLI1 (Homo sapiens, UniProt Q01543 1-452)
T1 sequence: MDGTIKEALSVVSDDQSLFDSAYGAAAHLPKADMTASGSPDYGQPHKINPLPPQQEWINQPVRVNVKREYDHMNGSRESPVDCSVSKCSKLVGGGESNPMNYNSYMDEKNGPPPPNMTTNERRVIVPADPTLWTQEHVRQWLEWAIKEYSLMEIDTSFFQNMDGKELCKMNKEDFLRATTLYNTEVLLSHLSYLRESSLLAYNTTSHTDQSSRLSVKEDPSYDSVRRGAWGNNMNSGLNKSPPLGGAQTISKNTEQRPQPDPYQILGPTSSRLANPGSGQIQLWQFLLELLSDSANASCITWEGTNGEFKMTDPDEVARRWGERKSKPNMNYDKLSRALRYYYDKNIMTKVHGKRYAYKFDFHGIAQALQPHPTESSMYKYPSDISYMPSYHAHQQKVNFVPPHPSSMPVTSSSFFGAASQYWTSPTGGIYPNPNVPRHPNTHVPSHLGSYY
How it was run: (§1)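 Beads coated with glutathione captured GST-fused human transcription factors that had been expressed in yeast, and the factors were then given DNA barcodes and pooled with a tag-only sample. The pools were incubated with 200 nmole of a random double-stranded 16-mer DNA library in Tris/NaCl/DTT/glycerol buffer for 30 min at room temperature, washed, crosslinked with 0.1% formaldehyde and proximity-ligated with BsaI/T4 ligase at 37 °C for 1 h. PCR amplification and Illumina NextSeq500 sequencing came last. Binding signal is each hexamer's read frequency for a factor divided by its frequency for the tag-only sample.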

ELK1 = molecular target: T2, ELK1 (Homo sapiens, UniProt P19419 1-428)
T2 sequence: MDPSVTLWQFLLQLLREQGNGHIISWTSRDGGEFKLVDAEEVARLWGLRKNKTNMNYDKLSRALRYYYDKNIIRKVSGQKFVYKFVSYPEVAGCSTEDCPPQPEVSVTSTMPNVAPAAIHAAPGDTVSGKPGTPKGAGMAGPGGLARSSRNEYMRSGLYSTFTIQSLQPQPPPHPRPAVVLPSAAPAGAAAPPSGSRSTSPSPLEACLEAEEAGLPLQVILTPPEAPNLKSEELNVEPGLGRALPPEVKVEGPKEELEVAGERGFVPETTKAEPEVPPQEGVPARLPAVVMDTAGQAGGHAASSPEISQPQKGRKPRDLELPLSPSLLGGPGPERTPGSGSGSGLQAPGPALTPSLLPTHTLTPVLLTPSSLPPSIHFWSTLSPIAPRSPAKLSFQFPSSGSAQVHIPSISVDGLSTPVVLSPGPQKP
How it was run: as §1

GABPA = molecular target: T3, GABPA (Homo sapiens, UniProt Q06546 1-454)
T3 sequence: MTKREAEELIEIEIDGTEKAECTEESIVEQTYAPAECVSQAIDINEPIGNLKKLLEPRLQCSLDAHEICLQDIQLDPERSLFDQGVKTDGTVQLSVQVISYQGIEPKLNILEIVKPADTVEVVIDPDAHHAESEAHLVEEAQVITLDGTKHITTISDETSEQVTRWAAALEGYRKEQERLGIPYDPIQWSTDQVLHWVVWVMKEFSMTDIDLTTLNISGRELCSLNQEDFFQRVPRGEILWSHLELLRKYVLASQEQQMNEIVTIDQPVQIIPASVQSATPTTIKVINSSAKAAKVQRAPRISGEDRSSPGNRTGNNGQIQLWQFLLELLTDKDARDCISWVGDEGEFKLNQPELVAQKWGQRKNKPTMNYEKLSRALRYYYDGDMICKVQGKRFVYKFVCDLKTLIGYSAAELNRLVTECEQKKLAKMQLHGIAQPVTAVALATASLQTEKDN
How it was run: as §1

ERG = molecular target: T4, ERG (Homo sapiens, UniProt P11308 1-479)
T4 sequence: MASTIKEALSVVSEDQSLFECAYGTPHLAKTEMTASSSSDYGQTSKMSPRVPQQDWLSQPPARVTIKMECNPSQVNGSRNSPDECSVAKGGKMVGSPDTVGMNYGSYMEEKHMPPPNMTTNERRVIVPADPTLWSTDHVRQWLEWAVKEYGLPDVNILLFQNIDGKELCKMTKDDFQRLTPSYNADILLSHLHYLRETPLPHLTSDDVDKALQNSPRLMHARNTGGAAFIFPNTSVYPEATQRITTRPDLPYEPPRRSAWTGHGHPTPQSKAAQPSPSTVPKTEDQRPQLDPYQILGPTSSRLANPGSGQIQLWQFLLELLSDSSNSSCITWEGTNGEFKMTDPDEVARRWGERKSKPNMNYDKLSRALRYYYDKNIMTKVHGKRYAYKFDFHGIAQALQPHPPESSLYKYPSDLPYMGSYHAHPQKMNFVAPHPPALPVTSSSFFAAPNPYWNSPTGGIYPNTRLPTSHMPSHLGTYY
How it was run: as §1

ELF1 = ELF1 (Homo sapiens, UniProt P32519 1-619)
How it was run: as §1

EHF = molecular target: T5, EHF (Homo sapiens, UniProt Q9NZC4 1-300)
T5 sequence: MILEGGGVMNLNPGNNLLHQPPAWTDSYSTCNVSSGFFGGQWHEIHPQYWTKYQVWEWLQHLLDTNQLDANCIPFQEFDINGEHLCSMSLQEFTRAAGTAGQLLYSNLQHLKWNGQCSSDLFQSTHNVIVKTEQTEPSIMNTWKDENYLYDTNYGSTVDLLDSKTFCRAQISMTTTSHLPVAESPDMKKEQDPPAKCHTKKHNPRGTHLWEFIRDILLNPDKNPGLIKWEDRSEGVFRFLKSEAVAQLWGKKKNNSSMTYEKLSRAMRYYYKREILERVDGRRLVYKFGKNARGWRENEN
How it was run: as §1

SPI1 = SPI1 (Homo sapiens, UniProt P17947 1-270)
How it was run: as §1

SPIB = SPIB (Homo sapiens, UniProt Q01892 1-262)
How it was run: as §1

ELK3 = molecular target: T6, ELK3 (Homo sapiens, UniProt P41970 1-407)
T6 sequence: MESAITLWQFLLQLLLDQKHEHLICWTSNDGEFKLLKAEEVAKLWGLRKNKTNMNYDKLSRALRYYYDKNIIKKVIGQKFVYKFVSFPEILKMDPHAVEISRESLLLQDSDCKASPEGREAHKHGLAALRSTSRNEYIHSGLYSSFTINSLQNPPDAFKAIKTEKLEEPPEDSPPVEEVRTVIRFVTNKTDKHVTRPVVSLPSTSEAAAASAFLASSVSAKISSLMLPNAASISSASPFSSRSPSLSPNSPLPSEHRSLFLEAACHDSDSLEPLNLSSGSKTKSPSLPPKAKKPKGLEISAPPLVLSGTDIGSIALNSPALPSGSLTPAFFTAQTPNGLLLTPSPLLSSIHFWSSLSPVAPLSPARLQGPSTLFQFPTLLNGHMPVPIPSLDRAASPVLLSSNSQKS
How it was run: as §1

Chain of SPIB (Q01892 whole entry): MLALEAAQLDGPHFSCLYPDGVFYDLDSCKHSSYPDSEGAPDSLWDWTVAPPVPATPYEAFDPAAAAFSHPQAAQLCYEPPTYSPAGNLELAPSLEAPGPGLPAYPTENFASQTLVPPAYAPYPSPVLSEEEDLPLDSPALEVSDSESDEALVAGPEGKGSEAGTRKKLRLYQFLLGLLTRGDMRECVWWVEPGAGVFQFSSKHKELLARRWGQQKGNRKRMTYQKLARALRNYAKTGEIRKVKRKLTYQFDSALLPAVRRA
Chain of ELF1 (P32519 whole entry): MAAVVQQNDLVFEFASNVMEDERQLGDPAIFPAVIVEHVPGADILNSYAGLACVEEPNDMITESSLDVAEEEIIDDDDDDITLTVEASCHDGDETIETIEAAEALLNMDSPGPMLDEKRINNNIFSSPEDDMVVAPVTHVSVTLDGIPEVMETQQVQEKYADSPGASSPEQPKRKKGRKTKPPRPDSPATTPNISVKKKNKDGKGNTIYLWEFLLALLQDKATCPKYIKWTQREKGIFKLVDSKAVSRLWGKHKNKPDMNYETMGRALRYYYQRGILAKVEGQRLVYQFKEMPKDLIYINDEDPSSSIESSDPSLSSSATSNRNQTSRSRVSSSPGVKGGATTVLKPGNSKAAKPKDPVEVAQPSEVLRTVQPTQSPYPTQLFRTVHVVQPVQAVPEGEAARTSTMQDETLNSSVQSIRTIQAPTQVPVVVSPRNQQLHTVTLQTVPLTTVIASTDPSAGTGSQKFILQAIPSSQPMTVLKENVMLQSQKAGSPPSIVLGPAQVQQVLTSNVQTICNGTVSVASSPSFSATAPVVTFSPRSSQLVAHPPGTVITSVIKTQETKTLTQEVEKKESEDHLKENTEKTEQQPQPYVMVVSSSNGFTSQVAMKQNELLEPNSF

Sequence	binding signal (FLI1)	binding signal (ELK1)	binding signal (GABPA)	binding signal (ERG)	binding signal (ELF1)	binding signal (EHF)	binding signal (SPI1)	binding signal (SPIB)	binding signal (ELK3)
AATACG	1.11 fold enrichment (6-mer frequency, TF over GST control)	1.19 fold enrichment (6-mer frequency, TF over GST control)	1.24 fold enrichment (6-mer frequency, TF over GST control)	1.22 fold enrichment (6-mer frequency, TF over GST control)	1.12 fold enrichment (6-mer frequency, TF over GST control)	1.18 fold enrichment (6-mer frequency, TF over GST control)	1.32 fold enrichment (6-mer frequency, TF over GST control)	1.25 fold enrichment (6-mer frequency, TF over GST control)	1.26 fold enrichment (6-mer frequency, TF over GST control)
TCTGAT	1.15 fold enrichment (6-mer frequency, TF over GST control)	1.21 fold enrichment (6-mer frequency, TF over GST control)	1.29 fold enrichment (6-mer frequency, TF over GST control)	1.1 fold enrichment (6-mer frequency, TF over GST control)	1.27 fold enrichment (6-mer frequency, TF over GST control)	1.25 fold enrichment (6-mer frequency, TF over GST control)	1.11 fold enrichment (6-mer frequency, TF over GST control)	1.31 fold enrichment (6-mer frequency, TF over GST control)	1.14 fold enrichment (6-mer frequency, TF over GST control)
ACGATT	1.44 fold enrichment (6-mer frequency, TF over GST control)	1.31 fold enrichment (6-mer frequency, TF over GST control)	1.29 fold enrichment (6-mer frequency, TF over GST control)	1.34 fold enrichment (6-mer frequency, TF over GST control)	1.32 fold enrichment (6-mer frequency, TF over GST control)	1.32 fold enrichment (6-mer frequency, TF over GST control)	1.31 fold enrichment (6-mer frequency, TF over GST control)	1.3 fold enrichment (6-mer frequency, TF over GST control)	1.38 fold enrichment (6-mer frequency, TF over GST control)
